Experimental data taken from PubChem BioAssay AID2537 (National Center for Advancing Translational Sciences (NCATS), 2010).
Records with an inconclusive call do not appear. Values without a mark were called inactive. Calls of active or inactive are those of the source. The call rests on the fitted dose curve; in most records, active means well fitted inhibition curve with a large enough effect; inconclusive means small, poorly fitted or top-dose-only effect; inactive means no such curve, though single readings can be large or run the other way.

Biological target: Polyunsaturated fatty acid lipoxygenase ALOX15B (Homo sapiens) (UniProt O15296)
Sequence (O15296 whole entry, looked up): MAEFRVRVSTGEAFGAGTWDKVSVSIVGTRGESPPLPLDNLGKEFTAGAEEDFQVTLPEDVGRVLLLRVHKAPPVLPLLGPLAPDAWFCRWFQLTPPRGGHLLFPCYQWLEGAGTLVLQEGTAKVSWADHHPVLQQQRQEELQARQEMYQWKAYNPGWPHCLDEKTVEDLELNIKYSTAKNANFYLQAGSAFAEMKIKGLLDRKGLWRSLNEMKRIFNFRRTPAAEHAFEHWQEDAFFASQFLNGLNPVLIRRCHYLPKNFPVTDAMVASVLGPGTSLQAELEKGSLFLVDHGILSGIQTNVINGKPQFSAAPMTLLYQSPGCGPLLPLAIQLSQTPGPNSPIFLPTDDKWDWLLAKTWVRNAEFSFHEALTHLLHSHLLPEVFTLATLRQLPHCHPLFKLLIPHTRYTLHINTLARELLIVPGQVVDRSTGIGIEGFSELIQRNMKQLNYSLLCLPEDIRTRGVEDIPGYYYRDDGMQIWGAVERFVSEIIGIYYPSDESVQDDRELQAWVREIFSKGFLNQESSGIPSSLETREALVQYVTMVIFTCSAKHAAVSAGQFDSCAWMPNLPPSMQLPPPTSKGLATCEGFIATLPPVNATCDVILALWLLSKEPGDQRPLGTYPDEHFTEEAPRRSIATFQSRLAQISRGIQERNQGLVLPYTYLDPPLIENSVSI
Assay: Confirmation qHTS Assay for Inhibitors of 15-hLO-2 (15-human lipoxygenase 2)
Conditions: purified 15hLO-2, xylenol orange hydroperoxide absorbance; series mostly up to 57.1 µM; activity change, negative = inhibition: at the top concentration
Method: Human lipoxygenase 15hLO-2 is a member of the closely related lipoxygenase family of enzymes which catalyze the site-specific oxidation of arachidonic acid to various hormone precursor molecules and as such is a candidate for drug development in a variety of disease areas, such as cancer and inflammation. Inhibition of 15hLO-2 activity was screened by utilizing arachidonic acid as a substrate. The extent of hydroperoxide product formation was measured by a secondary chromogenic reaction in which xylenol orange (XO, Sigma-Aldrich, cat. number 39,818-7) reacts with the ferric ions produced from the reaction between the hydroperoxide and ferrous ions. The Fe(III)-XO complex is characterized with red-shifted absorbance at 560 nm. A purified preparation of human 15hLO-2 was supplied by Professor Ted Holman, University of California, Santa Cruz. NIH Molecular Libraries Screening Centers Network [MLSCN] NIH Chemical Genomics Center [NCGC] MLSCN Grant: MH081283-01A1 PI Name: Holman, T.R., University of California, Santa Cruz
Assay Protocol: Buffer: 25 mM Hepes pH 7.5, 0.01% Triton X-100. Reagents/Controls: Buffer in columns 3 and 4 as negative control (no enzyme). Substrate solution: 45 uM arachidonic acid (Sigma-Aldrich, St. Louis, MO) final concentration dispensed throughout the plate. Enzyme: 50 nM 15hLO-2 final concentration in columns 1, 2, 5-48. Column 1 is neutral (100% activity). Column 2 contained pin-transferred titration of NDGA (nordihidroguaiaretic acid, Sigma-Aldrich, N 5023, top concentration 10 mM in DMSO, then 1:2 dilution in duplicate). (Dilution factor: 23 nL into 4 uL.) Chromogenic detection reagent (divalent iron/xylenol orange, Fe-XO): 200 uM xylenol orange plus 300 uM ferrous ammonium sulfate prepared freshly in 50 mM sulfuric acid. Assay Steps: Three uL of enzyme were dispensed to 1536-well Greiner black clear bottom plates. Compounds and controls (23 nL) were transferred via Kalypsys PinTool. The plates were incubated for 15 min at room temperature, and then 1 uL of substrate solution was added to start the reaction. After room temperature incubation for 90 minutes, 4 uL of Fe-XO solution was added to each well followed by a short spin (1000 rpm, 15 sec) and the plates were then incubated for 30 min. The absorbance at 405 and 573 nm were measured using ViewLux (Perkin-Elmer) High-throughput CCD imager and absorbance protocol settings. The 573-to-405 absorbance ratio was used to compute reaction progress.

SMILES | activity change, negative = inhibition [%] | Potency
O=C(Nc1nnc(-c2ccccc2)o1)c1ccc(Cl)cc1 | 19.4 | 
Clc1ccc(NNc2ccnc3cc(Cl)ccc23)cc1 | -13.6 | 
COc1ccc(C(C[N+](=O)[O-])c2c(-c3ccccc3)cc3ccccn23)c(OC)c1 (stereo not given) | -11 | 
Cc1ccc(C)c(NC(=S)NNC(=O)c2csc3c2CCC(C)C3)c1 (stereo not given) | -44.7 | 
CN(C)CCC(=O)c1ccc(Cl)cc1 | -28.3 | 
O=C1C2C3CCCC3=C3CCCC3C2C(=O)N1c1cccc(Cl)c1 (stereo not given) | -12.9 | 
Cc1csc(-c2coc3cc(O)cc(C)c3c2=O)n1 | -3.97 | 
O=C(C1=C(O)C(=O)N(Cc2ccco2)C1c1cccnc1)c1cc2ccccc2o1 (stereo not given) | 8.4 | 
Cc1cc(/C=N/NC(=O)Cn2c3ccccc3c(=O)c3ccccc32)c(C)n1-c1ccccc1 |  | 7.08 µM (active)
O=C(Nc1nc2n(n1)C(c1ccccc1)CC(c1ccc(Cl)cc1)N2)c1ccco1 (stereo not given) | 20.6 | 
CC(=O)[C@@H]1[C@@H]2C(=O)N(Cc3ccccc3)C(=O)[C@@H]2C2c3ccccc3C=CN21 (stereo not given in full) | 4.37 | 
CCCC(=O)NC(c1ccco1)c1cc(Cl)c2cccnc2c1O (stereo not given) | 9.81 | 
CCOc1cc(-c2cc(-c3ccc(N)cc3)nc(N)c2C#N)ccc1O | -14.9 | 
O=C(c1ccncc1)N1CCC2(CCCN(Cc3nccs3)C2)CC1 | 2.02 | 
Nc1cc(-c2ccncc2)c[nH]c1=O | -15.4 | 
Cc1c(N/C=C/C(=O)c2cccs2)c(=O)n(-c2ccccc2)n1C | -9.11 | 
COc1cccc(-c2nccc(NCc3ccccc3OC)n2)c1 | -34.6 | 
CC1=NOC(=O)/C1=C\c1ccc(-c2cccc(Cl)c2)o1 |  | 4.47 µM (active)
CC(=O)NCCNc1ncncc1-c1ccc(N(C)C)cc1 | -18.4 | 
NC(=O)c1cccc2c3c([nH]c12)CCCC3 | -5.98 | 

SMILES | activity change, negative = inhibition [%] | Potency
Oc1ccc(CNc2ccccc2)c2cccnc12 | -35.6 | 
CCC(=O)N(Cc1cc(=O)[nH]c2ccccc12)C1CCCCC1 | -23.5 | 
CCOc1ccc(NS(=O)(=O)c2ccc3[nH]cc(C(=O)N(CC)CC)c(=O)c3c2)cc1 | -2.5 | 
O=C(Nc1cccc(F)c1)N1CCCC2(CCN(C(=O)c3ccco3)CC2)C1 | -1.77 | 
OC1(c2cccc(C(F)(F)F)c2)CCN(c2ncnc3c2[nH]c2ccc(F)cc23)CC1 | -11.8 | 
CC1=CC(C)(C)Nc2ccc(OC(=O)CN3C(=O)c4cccc5cccc(c45)C3=O)cc21 |  | 12.6 µM (active)
CN(C)/C=C/C(=O)c1ccc(Cl)cc1 | -5.09 | 
N=c1c(C(=O)NC2CCCC2)cc2c(=O)n3ccccc3nc2n1C1CCCC1 | -11.1 | 
Cc1cccc(NC(=O)CSC(N)=O)c1C | -20.6 | 
COc1cccc(-c2nc(NC3CCNCC3)c3ccccc3n2)c1 | 11.1 | 
Oc1ccc2ccccc2c1CNc1cnc2ccccc2c1 | -10.2 | 
COc1ccccc1-n1c(SCC(=O)Nc2ccc(C)cc2)nc(O)cc1=O | 0.145 | 
c1csc(C2Nc3cccc4cccc(c34)N2)c1 |  | 12.6 µM (active)
CCCCn1c(Cc2ccccc2)n[nH]c1=S | -28.7 | 
Cc1ccc(-c2ccc(/C=C3\C(=O)ON=C3c3ccccc3)o2)c([N+](=O)[O-])c1 |  | 3.16 µM (active)
O=c1c(-c2ccc3c(c2)OCCO3)coc2cc(O)cc(O)c12 | -10.2 | 
O=C(Cc1cc(=O)[nH][nH]1)N/N=C/C=C/c1ccccc1 | 14.5 | 
COc1ccc(NC(=O)CSc2nc(O)cc(=O)n2-c2ccccc2OC)cc1 | -4.58 | 
Cc1ccc(SCCNC(=S)Nc2ccc(C)c(C)c2)cc1 |  | 25.1 µM (active)
CCOC(=O)c1ccc(N2CSC3=C(C#N)C(c4ccc(OC)cc4OC)CC(=O)N3C2)cc1 (stereo not given) | -12 | 
